Inconclusive results are not listed. Active and inactive are the calls of the source. Calls come from the whole dose curve; as a rule, active = well fitted inhibition curve with a large enough effect; inconclusive = small, poorly fitted or top-dose-only effect; inactive = flat fitted curve, though single readings scatter.
Key:
Test in all cases: qHTS profiling for inhibitors of Plasmodium falciparum proliferation (AID 504749); note: nearly all actives have a fitted effect of over 60% in size
Conditions in all cases: P. falciparum in erythrocytes, SYBR Green DNA, 72 h; series mostly up to 28.7 µM
[1] = test system: CP191
Summary of the method: (§1)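 P. falciparum-infected erythrocytes (0.3% parasitemia, 2.5% hematocrit) incubated with compound 72 h at 37 C, 5% CO2. Parasite DNA detected by SYBR Green after lysis, overnight at room temperature; normalised to 0.29 uM artemisinin and DMSO.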

[2] = test system: CP192
Summary of the method: as §1

[3] = test system: CP194
Summary of the method: as §1

[4] = test system: CP201
Summary of the method: as §1

[5] = test system: CP211
Summary of the method: as §1

[6] = test system: CP215
Summary of the method: as §1

[7] = test system: CP217
Summary of the method: as §1

[8] = test system: CP237
Summary of the method: as §1

[9] = test system: CP238
Summary of the method: as §1

[10] = test system: CP247
Summary of the method: as §1

[11] = test system: CP250
Summary of the method: as §1

[12] = test system: CP252
Summary of the method: as §1

[13] = test system: CP256
Summary of the method: as §1

[14] = test system: CP260
Summary of the method: as §1

[15] = test system: CP262
Summary of the method: as §1

[16] = test system: CP265
Summary of the method: as §1

[17] = test system: CP266
Summary of the method: as §1

[18] = test system: CP268
Summary of the method: as §1

[19] = test system: CP269
Summary of the method: as §1

[20] = test system: CP203
Summary of the method: as §1

Measured: Potency

O=C1CN=C(c2ccccc2)c2cc([N+](=O)[O-])ccc2N1
not listed: [20]
inactive: all other assays above

COP(=S)(OC)Oc1ccc(S(=O)(=O)N(C)C)cc1
not listed: [20]
inactive: all other assays above

O=C(O)CCCc1ccc(N(CCCl)CCCl)cc1
not listed: [11]
inactive: all other assays above

Clc1cccc(SC2CCNCC2)n1
inactive: all assays above

CC(C)=CC1C(C(=O)OCN2C(=O)C3=C(CCCC3)C2=O)C1(C)C (stereo unspecified)
not listed: [20]
inactive: all other assays above

CN1C(=O)NC(=O)C(C)(C2=CCCCC2)C1=O (stereo unspecified)
not listed: [20]
inactive: all other assays above

Nc1ccc([As](=O)(O)O)cc1
inactive: all assays above

c1ccc2c(c1)sc1ccccc12
inactive: all assays above

CCOC(=O)CC(SP(=S)(OC)OC)C(=O)OCC (stereo unspecified)
not listed: [17] | [20]
inactive: all other assays above

Cc1ncsc1CCCl
inactive: all assays above

CN1C(=O)CC(=O)N(c2ccccc2)c2cc(Cl)ccc21
not listed: [20]
inactive: all other assays above

C[C@]12CCC(=O)C=C1CC[C@@H]1[C@@H]2CC[C@]2(C)C(=O)CC[C@@H]12
not listed: [20]
inactive: all other assays above

NNc1ccccc1
not listed: [20]
inactive: all other assays above

O=c1[nH]oc2c1CCNC2
not listed: [20]
inactive: all other assays above

CN1C(=O)CCS(=O)(=O)C1c1ccc(Cl)cc1 (stereo unspecified)
inactive: all assays above

CC(C)NC(C)C
not listed: [20]
inactive: all other assays above

Nc1nc(N)nc(NC2CC2)n1
not listed: [20]
inactive: all other assays above

CCC(C)(C)c1ccc(O)cc1
not listed: [20]
inactive: all other assays above

C[C@]12CC[C@@H]3c4ccc(OC(=O)N(CCCl)CCCl)cc4CC[C@H]3[C@@H]1CC[C@@H]2O
not listed: [20]
inactive: all other assays above

NC(=O)CS(=O)C(c1ccccc1)c1ccccc1 (stereo unspecified)
not listed: [20]
inactive: all other assays above

NCCc1ccc(O)cc1
not listed: [20]
inactive: all other assays above

Oc1ccc(Cl)cc1
not listed: [20]
inactive: all other assays above

COP(=S)(OC)Oc1ccc(SC)c(C)c1
inactive: all assays above

CCC1(c2ccccc2)C(=O)N(COC)C(=O)N(COC)C1=O
not listed: [20]
inactive: all other assays above

Nc1ccccc1C(=O)O
not listed: [17] | [20]
inactive: all other assays above

C[C@](O)(CS(=O)(=O)c1ccc(F)cc1)C(=O)Nc1ccc(C#N)c(C(F)(F)F)c1
not listed: [20]
inactive: all other assays above

O=C1OC(c2ccc(O)c(S(=O)(=O)O)c2)(c2ccc(O)c(S(=O)(=O)O)c2)c2c(Br)c(Br)c(Br)c(Br)c21
not listed: [20]
inactive: all other assays above

CN1C(=O)COc2c(C(=O)NC3CN4CCC3CC4)cc(Cl)cc21 (stereo unspecified)
not listed: [20]
inactive: all other assays above
